Results filed as inconclusive are left out. Where a structure was tested more than once in an assay, its records may differ in their call. Activity calls are given as the source filed them. The calls were made as follows, unless noted: active = hit-call score of the fitted dose curve at least 0.9, where 1 is the maximum; inactive = score below 0.9.
Experiments:
[1] = molecular target: Nuclear respiratory factor 1 (Homo sapiens) (UniProt Q16656); test: ATG_NRF1_CIS: Attagene CIS-FACTORIAL HepG2 Assay for human Nuclear Respiratory Factor 1 (NRF1) Orphan Gene (AID 2282987); conditions: HepG2 NRF1 cis-element reporter, Attagene multiplex; actives raise or lower the signal
Chain of Nuclear respiratory factor 1 (Homo sapiens) (Q16656 whole entry, looked up): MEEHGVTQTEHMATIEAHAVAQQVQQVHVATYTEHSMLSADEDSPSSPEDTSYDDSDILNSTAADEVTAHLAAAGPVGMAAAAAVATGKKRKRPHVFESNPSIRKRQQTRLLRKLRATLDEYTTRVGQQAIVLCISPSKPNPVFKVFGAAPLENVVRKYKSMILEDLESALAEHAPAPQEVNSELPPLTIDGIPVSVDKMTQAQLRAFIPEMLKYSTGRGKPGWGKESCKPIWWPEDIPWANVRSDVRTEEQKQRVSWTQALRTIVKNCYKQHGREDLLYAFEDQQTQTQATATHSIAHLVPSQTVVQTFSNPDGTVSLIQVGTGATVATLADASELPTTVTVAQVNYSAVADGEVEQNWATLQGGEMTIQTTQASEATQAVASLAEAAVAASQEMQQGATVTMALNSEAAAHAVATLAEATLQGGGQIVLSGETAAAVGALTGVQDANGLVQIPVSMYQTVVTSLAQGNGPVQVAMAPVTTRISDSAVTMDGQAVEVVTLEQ
Procedure, shortened: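 Transcriptional reporter readout, one component of a 52-endpoint multiplexed HepG2 panel. Exposure 24 h; mRNA detected via RT-PCR and fluorescent capillary electrophoresis; fitting in both directions against DMSO.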

[2] = ATG_NFI_CIS: Attagene CIS-FACTORIAL HepG2 Assay for human Nuclear Factor I (NFI) (AID 2282989); conditions: HepG2 cis-regulatory reporter, NFI response element transcription; actives raise or lower the signal
Procedure, shortened: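 Transient MRTU transfection of HepG2 → 24 h chemical dosing → total RNA, oligo(dT) RT → PCR, 6-FAM primer extension, HpaI cut → capillary electrophoresis. Endpoint fitted bidirectionally relative to DMSO.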

[3] = ATG_NRF2_ARE_CIS: Attagene CIS-FACTORIAL HepG2 Assay for human Nuclear Factor Erythroid 2 Related Factor 2 (NFR2) response to Antioxidant Response Elements (ARE) (AID 2282992); conditions: HepG2 Attagene ARE/NRF2 reporter, transcription factor activity; actives raise or lower the signal;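 as to AC50: reporter mRNA level measured by RT-PCR and capillary electrophoresis fluorescence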
Procedure, shortened: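 Endogenous transcription factor activity in human liver HepG2 cells is tracked via a cis-element-driven reporter within a multiplexed set. mRNA induction is read by RT-PCR and capillary electrophoresis after 24 h, with DMSO as baseline.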

[4] = ATG_Oct_MLP_CIS: Attagene CIS-FACTORIAL HepG2 Assay for human Octamer-Binding Transcription Factor (Oct) (AID 2282993); conditions: HepG2 Attagene cis-factorial Oct reporter, mRNA; actives raise or lower the signal
Procedure, shortened: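 Transient MRTU transfection of HepG2 → 24 h compound treatment → RNA isolation, reverse transcription, PCR → 6-FAM primer extension, HpaI digest → capillary electrophoresis. Activity fitted both directions against DMSO.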

[5] = BSK_3C_TissueFactor: BioMAP Diversity Plus: 3C Assay for Tissue Factor Biomarker Activity (AID 2282997); conditions: BioMAP 3C HUVEC, tissue factor biomarker readout; actives raise or lower the signal
Procedure, shortened: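 Tissue Factor measured by ELISA, 24 h after treatment of primary HUVEC in the BioMAP 3C setting.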

[6] = BSK_3C_uPAR: BioMAP Diversity Plus: 3C Assay for Urokinase-type plasminogen activator receptor (uPAR) Biomarker Activity (AID 2282998); conditions: BioMAP 3C HUVEC, uPAR biomarker ELISA; actives raise or lower the signal
Procedure, shortened: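 ELISA readout of uPAR on human vascular endothelium (umbilical vein primary cells), taken 24 h after chemical dosing. Increases and decreases are both fitted relative to DMSO vehicle.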

[7] = BSK_3C_VCAM1: BioMAP Diversity Plus: 3C Assay for Vascular cell adhesion molecule 1 (VCAM1) Biomarker Activity (AID 2282999); conditions: BioMAP 3C HUVEC, VCAM1 ELISA, cytokine-stimulated; actives raise or lower the signal
Procedure, shortened: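 HUVEC primary cells, 24 h compound exposure; VCAM-1 by ELISA; gain/loss of signal fitted bidirectionally vs DMSO baseline.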

[8] = BSK_4H_Eotaxin3: BioMAP Diversity Plus: 4H Assay for Eotaxin 3 Biomarker Activity (AID 2283000); conditions: primary human endothelial cells (HUVEC); actives raise or lower the signal
Procedure, shortened: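 Eotaxin-3 (CCL26) levels were measured by ELISA in HUVEC primary cultures 24 h post-dosing. Gain or loss of signal was fitted in both directions, with DMSO serving as baseline and negative control.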

[9] = molecular target: human Retinoic Acid Receptor beta (RARb), RARB (gene 5915) (UniProt P10826); test: ATG_RARb_TRANS: Attagene TRANS-FACTORIAL HepG2 Assay for human Retinoic Acid Receptor beta (AID 2283004; active = hit-call score of the fitted dose curve at least 0.9, where 1 is the maximum)
Chain of human Retinoic Acid Receptor beta (RARb), RARB (gene 5915) (P10826 whole entry, looked up, the tested form may be a part): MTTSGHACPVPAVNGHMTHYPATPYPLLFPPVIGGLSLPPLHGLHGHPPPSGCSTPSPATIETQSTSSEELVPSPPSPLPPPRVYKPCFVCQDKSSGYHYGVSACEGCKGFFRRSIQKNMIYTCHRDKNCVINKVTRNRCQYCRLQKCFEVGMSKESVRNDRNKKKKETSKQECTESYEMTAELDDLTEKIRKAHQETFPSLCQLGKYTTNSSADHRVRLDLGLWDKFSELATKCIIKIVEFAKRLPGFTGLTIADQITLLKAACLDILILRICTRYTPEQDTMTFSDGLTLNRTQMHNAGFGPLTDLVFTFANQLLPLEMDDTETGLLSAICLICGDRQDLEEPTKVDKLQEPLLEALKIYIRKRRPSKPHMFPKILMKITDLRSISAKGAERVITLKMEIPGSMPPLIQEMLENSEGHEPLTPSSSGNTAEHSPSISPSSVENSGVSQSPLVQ
Procedure, shortened: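 HepG2 cells were transiently transfected with GAL4-UAS reporter units that report activity of exogenous chimeric NR-Gal4 proteins, then exposed to compound for 24 h. Reporter mRNA was quantified by RT-PCR with capillary electrophoresis fluorescence, as gain of signal over DMSO.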

[10] = molecular target: Retinoic acid receptor alpha (Homo sapiens) (UniProt P10276); test: ATG_RARa_TRANS: Attagene TRANS-FACTORIAL HepG2 Assay for human Retinoic Acid Receptor alpha (RARa) (AID 2283005; active = hit-call score of the fitted dose curve at least 0.9, where 1 is the maximum;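 as to AC50: potency for increased reporter signal meaning RARa activation over DMSO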)
Chain of Retinoic acid receptor alpha (Homo sapiens) (P10276 whole entry, looked up, the tested form may be a part): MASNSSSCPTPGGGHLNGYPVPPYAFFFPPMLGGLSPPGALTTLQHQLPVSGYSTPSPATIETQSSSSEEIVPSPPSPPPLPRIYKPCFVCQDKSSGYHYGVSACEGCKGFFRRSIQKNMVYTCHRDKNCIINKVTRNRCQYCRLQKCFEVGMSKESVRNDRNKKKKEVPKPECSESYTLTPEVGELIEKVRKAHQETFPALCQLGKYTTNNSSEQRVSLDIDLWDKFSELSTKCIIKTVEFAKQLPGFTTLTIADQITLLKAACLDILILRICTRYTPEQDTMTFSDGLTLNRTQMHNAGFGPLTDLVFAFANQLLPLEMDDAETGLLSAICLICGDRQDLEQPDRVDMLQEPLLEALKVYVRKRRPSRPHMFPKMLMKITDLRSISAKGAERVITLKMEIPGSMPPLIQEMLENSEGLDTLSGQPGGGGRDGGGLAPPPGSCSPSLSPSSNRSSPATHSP
Procedure, shortened: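 HepG2 transiently transfected with multiplex GAL4-UAS reporter units including a human RARa–GAL4 chimera; 24 h compound exposure. Reporter mRNA quantified by RT-PCR, 6-FAM labeling and capillary electrophoresis; gain of signal versus DMSO.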

[11] = BSK_3C_Proliferation: Cell Proliferation Assessment in the BioMAP Diversity Plus: 3C Assay (AID 2283006); conditions: primary human endothelial cells (HUVEC);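 as to AC50: potency may reflect either rise or fall in cell number versus DMSO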
Procedure, shortened: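 Measured here: sulforhodamine B (0.1%) staining of TCA-fixed sub-confluent umbilical vein endothelial cultures 48 h post-dosing, absorbance 560 nm. DMSO served as negative control and baseline; both signal gain and loss were modelled.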

[12] = molecular target: Peroxisome proliferator-activated receptor gamma (Homo sapiens) (UniProt P37231); test: ATG_PPARg_TRANS: Attagene TRANS-FACTORIAL HepG2 Assay for human Peroxisome Proliferator-activated Receptor-gamma (PPARg) (AID 2283007; active = hit-call score of the fitted dose curve at least 0.9, where 1 is the maximum)
Chain of Peroxisome proliferator-activated receptor gamma (Homo sapiens) (P37231 whole entry, looked up): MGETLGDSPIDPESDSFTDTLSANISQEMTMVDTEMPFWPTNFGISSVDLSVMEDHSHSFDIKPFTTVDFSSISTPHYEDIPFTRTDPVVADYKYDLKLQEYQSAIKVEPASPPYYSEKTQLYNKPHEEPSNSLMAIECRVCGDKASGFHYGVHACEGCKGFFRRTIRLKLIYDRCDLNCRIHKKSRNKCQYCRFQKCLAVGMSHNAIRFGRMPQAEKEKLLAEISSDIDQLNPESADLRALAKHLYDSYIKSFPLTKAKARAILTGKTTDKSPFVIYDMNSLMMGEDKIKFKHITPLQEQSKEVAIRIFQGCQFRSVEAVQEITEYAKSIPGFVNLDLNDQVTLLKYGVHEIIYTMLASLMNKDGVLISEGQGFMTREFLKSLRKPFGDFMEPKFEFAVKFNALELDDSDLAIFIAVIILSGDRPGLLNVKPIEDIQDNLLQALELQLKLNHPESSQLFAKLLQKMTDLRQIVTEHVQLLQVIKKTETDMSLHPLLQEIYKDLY
Procedure, shortened: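 Multiplexed reporter transcription units in HepG2, 24 h dosing, reporter transcripts quantified by fluorescent RT-PCR and capillary electrophoresis. Increase over DMSO scored.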

[13] = molecular target: Nuclear receptor subfamily 1 group I member 2 (Homo sapiens) (UniProt O75469); test: ATG_PXR_TRANS: Attagene TRANS-FACTORIAL HepG2 Assay for human Pregnane X Receptor (PXR) (AID 2283008; active = hit-call score of the fitted dose curve at least 0.9, where 1 is the maximum)
Chain of Nuclear receptor subfamily 1 group I member 2 (Homo sapiens) (O75469 whole entry, looked up, the tested form may be a part): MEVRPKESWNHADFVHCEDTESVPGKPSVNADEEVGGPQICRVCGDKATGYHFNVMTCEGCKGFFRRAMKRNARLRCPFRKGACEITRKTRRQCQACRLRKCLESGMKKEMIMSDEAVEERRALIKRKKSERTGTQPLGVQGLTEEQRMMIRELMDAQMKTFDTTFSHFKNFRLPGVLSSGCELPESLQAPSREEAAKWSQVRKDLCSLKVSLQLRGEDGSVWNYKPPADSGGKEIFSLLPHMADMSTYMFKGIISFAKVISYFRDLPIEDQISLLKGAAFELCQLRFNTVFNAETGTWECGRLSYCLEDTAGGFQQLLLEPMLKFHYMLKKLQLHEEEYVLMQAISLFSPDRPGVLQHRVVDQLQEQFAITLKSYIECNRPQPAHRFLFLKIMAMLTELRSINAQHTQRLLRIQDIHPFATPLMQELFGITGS
Procedure, shortened: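 HepG2 transfected (FuGene 6) with GAL4-UAS reporter units + PXR-Gal4 chimera; dosed 24 h. Total RNA → oligo(dT) RT → PCR → 6-FAM primer extension → HpaI cut → CE. Gain-of-signal vs DMSO.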

[14] = molecular target: human Retinoic Acid Receptor gamma (RARg), RARG (gene 5916) (UniProt P13631); test: ATG_RARg_TRANS: Attagene TRANS-FACTORIAL HepG2 Assay for human Retinoic Acid Receptor gamma (RARg) (AID 2283009; active = hit-call score of the fitted dose curve at least 0.9, where 1 is the maximum)
Chain of human Retinoic Acid Receptor gamma (RARg), RARG (gene 5916) (P13631 whole entry, looked up, the tested form may be a part): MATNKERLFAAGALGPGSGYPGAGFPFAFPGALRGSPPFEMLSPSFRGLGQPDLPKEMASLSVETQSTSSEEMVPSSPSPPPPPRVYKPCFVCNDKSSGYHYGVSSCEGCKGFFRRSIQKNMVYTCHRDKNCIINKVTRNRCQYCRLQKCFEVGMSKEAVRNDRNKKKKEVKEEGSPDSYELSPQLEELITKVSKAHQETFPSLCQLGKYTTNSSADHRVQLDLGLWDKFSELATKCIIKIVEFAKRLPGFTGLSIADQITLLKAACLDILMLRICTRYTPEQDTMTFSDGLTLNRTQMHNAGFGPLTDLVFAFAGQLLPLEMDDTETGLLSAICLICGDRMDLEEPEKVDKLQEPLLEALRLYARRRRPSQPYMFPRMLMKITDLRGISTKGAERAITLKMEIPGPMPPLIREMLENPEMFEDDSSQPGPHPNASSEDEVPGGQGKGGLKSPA
Procedure, shortened: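 Gain-of-signal relative to DMSO is reported from fluorescent capillary electrophoresis of RT-PCR reporter products. These came from HepG2 cells expressing transfected RARg-GAL4 chimeras with UAS reporters, harvested 24 h after dosing.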

[15] = ATG_NF_kB_CIS: Attagene CIS-FACTORIAL HepG2 Assay for human Nuclear Factor Kappa B (NF-kB) (AID 2282991); conditions: HepG2 Attagene cis-factorial NF-kB reporter mRNA; actives raise or lower the signal
Procedure, shortened: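 HepG2, transient multi-reporter transfection, cis promoter elements (endogenous TFs). 24 h exposure. Total RNA → RT → PCR → 6-FAM label → HpaI → CE. Gain/loss vs DMSO.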

[16] = molecular target: human Peroxisome Proliferator-activated Receptor delta (PPARd), PPARD (gene 5467) (UniProt Q03181); test: ATG_PPARd_TRANS: Attagene TRANS-FACTORIAL HepG2 Assay for human Peroxisome Proliferator-activated Receptor delta (PPARd) (AID 2283002; active = hit-call score of the fitted dose curve at least 0.9, where 1 is the maximum)
Chain of human Peroxisome Proliferator-activated Receptor delta (PPARd), PPARD (gene 5467) (Q03181 whole entry, looked up, the tested form may be a part): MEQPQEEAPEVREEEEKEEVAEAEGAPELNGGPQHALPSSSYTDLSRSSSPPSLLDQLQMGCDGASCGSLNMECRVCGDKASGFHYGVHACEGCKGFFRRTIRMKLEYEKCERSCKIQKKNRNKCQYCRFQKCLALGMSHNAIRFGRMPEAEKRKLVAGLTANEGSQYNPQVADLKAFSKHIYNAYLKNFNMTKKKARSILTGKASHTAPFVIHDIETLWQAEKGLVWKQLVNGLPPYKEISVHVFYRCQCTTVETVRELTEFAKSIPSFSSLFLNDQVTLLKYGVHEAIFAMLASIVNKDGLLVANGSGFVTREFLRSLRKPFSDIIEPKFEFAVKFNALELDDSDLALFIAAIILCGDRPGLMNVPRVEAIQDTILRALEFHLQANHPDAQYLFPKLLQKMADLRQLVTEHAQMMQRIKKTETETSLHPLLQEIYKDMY
Procedure, shortened: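 HepG2 cells transiently transfected with GAL4-UAS multiplexed reporter units driven by exogenous chimeric NR-GAL4 proteins; 24 h compound exposure. Reporter mRNA measured by RT-PCR, 6-FAM primer extension, HpaI digestion and capillary electrophoresis; gain of signal fitted relative to DMSO.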

[17] = molecular target: Cellular tumor antigen p53 (Homo sapiens) (UniProt P04637); test: ATG_p53_CIS: Attagene CIS-FACTORIAL HepG2 Assay for human p53 Transcription Factor (AID 2282994); conditions: HepG2 p53 cis-element reporter, Attagene mRNA; actives raise or lower the signal
Chain of Cellular tumor antigen p53 (Homo sapiens) (P04637 whole entry, looked up, the tested form may be a part): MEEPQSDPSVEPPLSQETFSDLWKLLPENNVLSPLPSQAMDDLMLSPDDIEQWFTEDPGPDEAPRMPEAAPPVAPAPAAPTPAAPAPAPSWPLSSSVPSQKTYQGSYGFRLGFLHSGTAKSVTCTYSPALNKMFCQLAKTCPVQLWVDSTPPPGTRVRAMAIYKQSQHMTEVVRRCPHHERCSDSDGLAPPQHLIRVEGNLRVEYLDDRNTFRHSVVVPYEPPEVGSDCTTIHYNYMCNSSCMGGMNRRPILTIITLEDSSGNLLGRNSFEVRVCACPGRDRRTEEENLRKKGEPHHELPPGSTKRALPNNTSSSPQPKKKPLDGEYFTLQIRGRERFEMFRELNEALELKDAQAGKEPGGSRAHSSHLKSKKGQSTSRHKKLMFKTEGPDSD
Procedure, shortened: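 Steps: transfect HepG2 with multiplexed cis reporter constructs; dose chemicals 24 h; extract RNA, reverse-transcribe, PCR-amplify reporter sequences; FAM-label, HpaI-digest, resolve fragments by CE. Activity fitted both directions relative to DMSO.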

[18] = read-out: Intercellular Adhesion Molecule 1 (ICAM1), ICAM1 (gene 3383); test: BSK_3C_ICAM1: BioMAP Diversity Plus: 3C Assay for Intercellular Adhesion Molecule 1 (ICAM1) Biomarker Activity (AID 2283003); conditions: primary human endothelial cells (HUVEC); actives raise or lower the signal
Procedure, shortened: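 Using DMSO as baseline, bidirectional curve fitting was applied to ICAM-1 ELISA signals from HUVEC in the 3C system, measured 24 h after compound addition.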

[19] = molecular target: human Peroxisome Proliferator-activated Receptor alpha (PPARa), PPARA (gene 5465) (UniProt Q07869); test: ATG_PPARa_TRANS: Attagene TRANS-FACTORIAL HepG2 Assay for human Peroxisome Proliferator-activated Receptor alpha (PPARa) (AID 2283001; active = hit-call score of the fitted dose curve at least 0.9, where 1 is the maximum)
Chain of human Peroxisome Proliferator-activated Receptor alpha (PPARa), PPARA (gene 5465) (Q07869 whole entry, looked up, the tested form may be a part): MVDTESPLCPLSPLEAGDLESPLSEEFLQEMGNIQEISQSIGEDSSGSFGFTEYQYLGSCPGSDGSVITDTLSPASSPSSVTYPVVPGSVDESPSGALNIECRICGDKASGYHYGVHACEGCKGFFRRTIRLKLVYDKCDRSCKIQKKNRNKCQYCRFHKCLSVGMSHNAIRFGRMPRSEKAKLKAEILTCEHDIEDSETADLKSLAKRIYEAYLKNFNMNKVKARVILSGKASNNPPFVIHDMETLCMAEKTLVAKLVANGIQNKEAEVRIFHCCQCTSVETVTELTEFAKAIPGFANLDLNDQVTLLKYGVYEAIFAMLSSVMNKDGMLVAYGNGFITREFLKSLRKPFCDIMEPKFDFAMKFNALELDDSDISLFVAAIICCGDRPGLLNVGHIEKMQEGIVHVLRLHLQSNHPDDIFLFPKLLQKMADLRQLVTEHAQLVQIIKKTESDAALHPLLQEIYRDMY
Procedure, shortened: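 Transient HepG2 transfection, GAL4-UAS reporters, NR-Gal4 chimeras; 24 h compound exposure. Readout: reporter transcripts by RT-PCR, 6-FAM primer extension, HpaI digest, capillary electrophoresis. Positive direction vs DMSO baseline.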

Measured: AC50

O=[N+]([O-])/N=C1\NCCN1Cc1ccc(Cl)nc1
active: [13] 90.7 µM
not listed: [15] | [16] | [17] | [18] | [19]
inactive: all other assays above

COP(=O)(OC)OC=C(Cl)Cl
active: [3] 35.7 µM | [4] 11.5 µM | [11] 17.6 µM
not listed: [9] | [10] | [14] | [17] | [18] | [19]
inactive: all other assays above

CCc1ccc(C(=O)NN(C(=O)c2cc(C)cc(C)c2)C(C)(C)C)cc1
active: [15] 9.92 µM | [3] 9.92 µM | [6] 20 µM
not listed: [16] | [19]
inactive: all other assays above

Cc1cc(C)nc(NC(=O)NS(=O)(=O)c2ccccc2C(=O)OC2COC2)n1
active: [4] 50 µM
not listed: [10] | [16] | [18] | [19]
inactive: all other assays above

CNC(=O)/C=C(\C)OP(=O)(OC)OC
not listed: [9] | [10] | [14] | [15] | [16] | [17]
inactive: all other assays above

CCCN(CCOc1c(Cl)cc(Cl)cc1Cl)C(=O)n1ccnc1
inactive: [1] | [2] | [3] | [4] | [17] | [5] | [6] | [7] | [8] | [19] | [16] | [9] | [10] | [12] | [13] | [14]
active: [3] 4.52 µM | [4] 11.1 µM | [10] 2.5 µM | [11] 26.7 µM | [13] 2.96 µM

C#CCN1C(=O)COc2cc(F)c(N3C(=O)C4=C(CCCC4)C3=O)cc21
active: [3] 40.4 µM | [12] 50 µM
not listed: [16] | [17]
inactive: all other assays above

N#CN
not listed: [9] | [10] | [14] | [17] | [18]
inactive: all other assays above

CNC(=O)Oc1cccc(N=CN(C)C)c1
active: [2] 82.3 µM | [3] 50 µM | [4] 25.7 µM | [7] 29 µM
not listed: [14] | [15]
inactive: all other assays above

O=[N+]([O-])c1c(Cl)c(Cl)c(Cl)c(Cl)c1Cl
active: [15] 13.8 µM | [3] 4.17 µM | [7] 21.4 µM | [11] 30.1 µM | [12] 16.4 µM
not listed: [18] | [19]
inactive: all other assays above

OCCOc1ccccc1
not listed: [9] | [15] | [16] | [18]
inactive: all other assays above

CC(C)N(C(=O)COc1nnc(C(F)(F)F)s1)c1ccc(F)cc1
active: [15] 12.6 µM | [3] 20.7 µM | [4] 17.2 µM | [12] 14.3 µM | [13] 10.7 µM
not listed: [9] | [10] | [14] | [18] | [19]
inactive: all other assays above

CCN(CC)C(=O)SCc1ccc(Cl)cc1
active: [3] 6.08 µM | [4] 25 µM | [12] 37.1 µM
not listed: [10] | [16] | [18]
inactive: all other assays above

CCC(C)(C)C(=O)OC1=C(c2ccc(Cl)cc2Cl)C(=O)OC12CCCCC2
active: [3] 1.27 µM | [5] 13.4 µM | [6] 33.9 µM | [7] 24.7 µM | [8] 32.3 µM | [11] 29.2 µM
not listed: [10] | [13] | [16] | [18]
inactive: all other assays above

CC(C)(C)C(O)/C(=C\c1ccc(Cl)cc1Cl)n1cncn1 (stereo unspecified)
active: [5] 36.7 µM | [6] 29.4 µM | [7] 25.3 µM | [8] 30.4 µM | [11] 26.3 µM
not listed: [10] | [15] | [19]
inactive: all other assays above

CCCN(CCC)c1c([N+](=O)[O-])cc(C(F)(F)F)cc1[N+](=O)[O-]
active: [3] 8.43 µM | [4] 2.29 µM | [8] 33 µM | [11] 29.1 µM | [13] 10.6 µM
inactive: [1] | [2] | [15] | [5] | [6] | [7] | [12]

From PubChem BioAssay (EPA / NIEHS)
